Compound activity: PubChem, National Center for Advancing Translational Sciences (NCATS)
RORgamma inh: ROR gamma (mouse) transcription inhibition. Drosophila S2 Gal4-RORgamma UAS-luciferase reporter, 20 h. Potency, µM (doses to about 53.6 µM), inactives show at the highest dose activity change, negative = inhibition, actives largely listed as inhibitors. 310,000 tested, 5.4% active; also: potency is read from the fitted curve at half-maximal effect; nearly all actives have a fitted effect of over 60% in size
Target sequence (P51450 whole entry, looked up, the tested form may be a part): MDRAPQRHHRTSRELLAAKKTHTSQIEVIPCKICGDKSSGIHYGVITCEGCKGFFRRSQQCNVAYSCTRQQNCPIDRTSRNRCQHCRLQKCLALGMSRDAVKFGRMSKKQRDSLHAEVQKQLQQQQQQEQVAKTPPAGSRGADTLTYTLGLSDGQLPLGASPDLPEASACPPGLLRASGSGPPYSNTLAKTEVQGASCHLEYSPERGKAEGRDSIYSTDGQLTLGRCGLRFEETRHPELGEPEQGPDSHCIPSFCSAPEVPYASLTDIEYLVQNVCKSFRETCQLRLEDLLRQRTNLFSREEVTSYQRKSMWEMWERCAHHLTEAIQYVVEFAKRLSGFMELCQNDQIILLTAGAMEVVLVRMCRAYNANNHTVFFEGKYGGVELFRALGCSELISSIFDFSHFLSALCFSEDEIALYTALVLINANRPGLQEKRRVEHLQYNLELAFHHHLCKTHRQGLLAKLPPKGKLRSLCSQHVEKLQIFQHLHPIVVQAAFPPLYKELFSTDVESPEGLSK
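Luciferase reporter read in Schneider cells carrying Gal4-RORγ (mouse) and UAS-Photinus luciferase; cells given compound 1 h before 700 uM copper sulfate induction, then incubated 20 h at ambient temperature.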
VP16 counter: inhibits Gal4-VP16 luciferase reporter, ROR gamma counter-screen | Drosophila S2 Gal4-VP16 UAS-luciferase, luminescence, 20 h | Potency, µM (doses to about 53.6 µM), without a hit: at the top dose activity, negative = inhibition, most hits filed as inhibitors | 310,000 tested, 3.5% active;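 also: Gal4-VP16 expression switched on by copper sulfate through the metallothionein promoter; potency is read from the fitted curve at half-maximal effect; nearly all actives have a fitted effect of over 50% in size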
ELG1 repair inh: inhibitors of ELG1-dependent DNA repair in HEK293T cells. Potency, µM (top dose mostly 46.1 µM), for the others: at the top dose activity change, negative = inhibition, hits mostly inhibitors. HEK293T ELG1-luciferase reporter, luminescence, 16 h; DNA damage induced by 5-fluorouridine. AID 504467. 330,000 tested, 2.3% active; also: potency is read from the fitted curve at half-maximal effect; nearly all actives have a fitted effect of over 55% in size
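Reporter activity after DNA damage by 5-fluorouridine is monitored. Compound-treated cells incubate 16 hr at 37 °C, then ONE-Glo is added for 30 min before luminescence reading.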
IL-1B inflam inh: inflammasome signaling inhibition, IL-1 beta readout; THP-1 LPS/ATP IL-1B secretion, AlphaLISA, 16 h; hits give low values; activity change, % at 57.5 µM; 360,000 tested, 4.7% active; in the data active = activity change below about -50%; inconclusive = mostly about -30% to -49%
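THP-1 cells pretreated 1 hr with compounds (up to 57.5 uM final), then stimulated with LPS (250 ng/mL final) plus ATP (1.25 mM final); secreted IL-1B measured by AlphaLISA after 16 hr, decreased signal indicating inhibition.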
TDP1 cell noCPT: qHTS for Inhibitors of human tyrosyl-DNA phosphodiesterase 1 (TDP1): qHTS in cells in absence of CPT; 420,000 tested, 15% active; DT40 Tdp1-/- hTDP1 cells, no CPT, ATP luminescence, 48 h; Potency, µM (titrated, usually from 46.2 µM), without a hit: at the highest dose activity change, negative = growth inhibition, hits mostly inhibitors; also: potency is read from the fitted curve at half-maximal effect; nearly all actives have a fitted effect of over 55% in size
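Compound effects on proliferation are scored in DT40 Tdp1-/-;hTDP1 cells in the absence of CPT. ATP levels (CellTiter-Glo luminescence) are recorded after a ≥48 hr, 37 °C incubation.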
DT40 TDP1 CPT: growth inhibition of DT40 Tdp1-/-;hTDP1 cells with camptothecin (screen for TDP1 inhibitors) | chicken DT40 Tdp1-/-;hTDP1 cells + 20 nM CPT, ATP luminescence, 48 h | Potency, µM (doses to about 46.2 µM), for inactives: top-dose activity change, negative = growth inhibition, most hits filed as inhibitors | 420,000 tested, 12% active | AID 686979; also: potency is read from the fitted curve at half-maximal effect; nearly all actives have a fitted effect of over 55% in size
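Chicken DT40 Tdp1-/- cells stably complemented with human TDP1 were seeded at 400 cells/well in medium containing 20 nM camptothecin, exposed to pin-transferred compounds, and grown at 37 °C for at least 48 hr. Viability was read as ATP luminescence.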
The depositor's hits bear a star; ? = inconclusive; · = not tested or not shown; [ ] = remark or other dose. An excerpt weighted towards active compounds, which were near 21% of everything screened. Unless noted, calls follow the shape of the dose curve; as a rule, active = well fitted curve in the direction sought with a large enough effect; inconclusive = small, poorly fitted or top-dose-only effect, or another doubt; inactive = no such curve, though single readings can be large; an effect the other way counts as inactive or inconclusive. % is scaled to controls: 0 for no effect and ±100 for the full control effect.

SMILES	RORgamma inh	VP16 counter	ELG1 repair inh	IL-1B inflam inh	TDP1 cell noCPT	DT40 TDP1 CPT
CC(C)(CO)[C@H](O)C(=O)NCCCO	12.4%[16.9 µM]	-5.7%[17 µM]	·	·	·	·
Cc1cccc(-c2nnc3n2N=C(c2ccc(Br)cc2)CS3)c1	-2.0%	-5.3%	1.7%	12.7	-42.3%	-48.5%
Cc1ccc(SCC(=O)Nc2ccc(N3CCOCC3)cc2)cc1C	·	·	-1.7%	-1.1	-28.4%	-27.7%
O=C(/C=C/c1ccco1)NCC1COc2ccccc2O1 (stereo not drawn)	2.5%	11.2µM*	?	7.8	?	?
COc1cc(OC)cc(-c2c(C#Cc3ccsc3)c3cc(-c4ccccc4OC)ccc3n2C)c1	·	·	?	-4.2	-28.0%	?
Cc1ccc(C(=O)Nc2cccc(-c3nc(CNC(=O)c4ccc5ccccc5n4)c(C)o3)c2)s1	·	·	·	·	16.4µM*	?
Oc1ccc(/C=N/NC(=S)NC2CC3CCC2C3)cc1 (stereo not drawn)	2.51µM*	11.2µM*	?	-66.1*	?	?
Nc1nonc1-n1nnc(C(=O)N/N=C/c2cccc(Cl)c2Cl)c1CN1CCCC1	?	?	3.2%	25.9	14.6µM*	8.2µM*
Cc1ccc(C(=O)Cc2nc3ccccc3[nH]2)cc1	?	?	?	-101.0*	-28.8%	?
CN(C)c1ncc2nc(-c3cccs3)c(=O)n(-c3ccccc3)c2n1	1.8%	2.4%	·	·	23.9%	-0.4%
CC1(C)CC(=O)C=C(c2ccc(I)cc2)C1	·	·	?	-73.8*	?	-8.7%
CCOc1cc(/C=C2\CN(CC)C/C(=C\c3ccc(O)c(OCC)c3)C2=O)ccc1O	?	?	?	-103.8*	4.11µM*	5.17µM*
S=C(NCc1ccco1)N1CCN(Cc2ccc(Cl)cc2Cl)CC1	13.6%	4.9%	-1.2%	?	23.1µM*	?
NC(=S)Nc1cc2ccccc2c2ccccc12	11.2µM*	?	-5.9%	9.2	?	?
CCCCN(C)CCNC(=O)c1cc(-c2cccnc2)nc2ccc(S(=O)(=O)N3CCC(C)CC3)cc12	4.5%	-0.9%	-8.3%	-13.6	14.6µM*	?
CCCCNc1c(-c2ccc(-c3cccc(Cl)c3)cc2)nc2ccc(Cl)cn12	·	·	?	-7.0	?	?
Cc1ccc(C(=O)NN2C(=O)c3ccc(S(=O)(=O)c4ccc(C(=O)O)cc4)cc3C2=O)cc1	-20.9%	4.5%	10.6%	16.3	?	18.4µM*
COc1ccc(COC(=O)N/N=C2/C[C@@H](O)[C@@H](O)[C@@H]3[C@@H]4C(=O)N(C[C@@H]5CCCO5)C(=O)[C@H]4CC[C@@H]23)cc1	-1.7%[10 µM]	-2.5%[10 µM]	·	·	·	·
N#Cc1nc(-c2ccccc2F)oc1N1CCCCC1	-3.5%	-0.3%	3.1%	-28.1	-7.7%	2.5%
O=C(NC(=S)Nc1ccc(CN2CCCCC2)cc1)c1cccc(OCc2ccccc2)c1	10µM*	?	?	0.0	11.6µM*	9.2µM*
CCC(=O)Nc1nc(C)c(-c2csc(Nc3cccc(O)c3)n2)s1	?	-29.6%	2.59µM*	-75.1*	3.66µM*	6.51µM*
Cn1cnc2cc(NCc3ccccc3Cl)ccc21	2.9%	-0.9%	?	10.1	-16.5%	-18.2%
CCOC(=O)c1ccc(-n2c(CN3CCC(C(N)=O)CC3)nc3ccc([N+](=O)[O-])cc3c2=O)cc1	-11.0%	-0.3%	10.8%	0.0	-11.2%	?
CCOC(=O)c1cnc2ccc(Br)cc2c1NCCN1CCOCC1	·	·	·	·	20.6µM*	20.6µM*
C=CCn1c(C)cc(C2=NNC(=NC(C)(C)C)SC2)c1C	11.2µM*	10µM*	?	-76.9*	?	?
SMILES	RORgamma inh	VP16 counter	ELG1 repair inh	IL-1B inflam inh	TDP1 cell noCPT	DT40 TDP1 CPT
COC(=O)c1ccc2c(=O)n(NC(=O)C(c3ccccc3)c3ccccc3)c(=S)[nH]c2c1	-24.9%	16.3%	25.9µM*	-10.0	?	-21.4%
C=C(C)C(O)/C=C/c1ccc(C(F)(F)F)cc1 (stereo not drawn)	-16.3%	2.5%	·	·	·	·
COc1ccc(NC(=O)N2CC[C@@]3(CCCNC3)C2)cc1	23.6%	-12.7%	·	·	-21.3%	-20.4%
COc1ccccc1CCn1c(=O)c(CCc2ccccc2)nc2cncnc21	-21.3%	-7.1%	·	·	1.6%	2.1%
O=C1/C(=C/c2ccc(O)c([N+](=O)[O-])c2)SC(=S)N1Cc1ccccc1	-2.3%	-1.4%	18.3µM*	8.6	18.4µM*	?
COCCNc1nnc(SCC(=O)Nc2cc(-c3ccccc3)nn2-c2ccccc2)s1	-28.6%	-27.8%	20.6µM*	-2.8	16.4µM*	25.9µM*
C[C@H](CO)N1C[C@H](C)[C@@H](CN(C)S(=O)(=O)c2cccs2)Oc2ccc(NC(=O)NC3CCCCC3)cc2C1=O	·	·	-26.7%	-26.2	?	?
CCCN(CCC)S(=O)(=O)c1ccc(NC(=O)c2cc(C(=O)OC)cc([N+](=O)[O-])c2)cc1	10.4%	-7.6%	-1.8%	11.5	25.9µM*	23.1µM*
COc1ccc(CCNC(=O)c2ccc3c(c2)N(Cc2ccccc2F)C(=O)c2ccccc2S3=O)cc1OC (stereo not drawn)	·	·	·	·	25.9µM*	14.6µM*
COCCn1c(C)cc(C2=NNC(=NC3CC3)SC2)c1C	1.12µM*	1.12µM*	5.17µM*	-2.5	?	?
CC(=O)N1N=C(c2cccc([N+](=O)[O-])c2)OC1c1ccc(Cl)cc1Cl (stereo not drawn)	0.9%	-0.8%	-18.8%	-51.6*	?	-10.2%
O=C(/C=C/c1ccc[nH]1)c1ccccc1	22.8%	?	?	?	?	25.9µM*
Cc1ccc(C(=O)Nc2cccc(-c3nc(CNC(=O)C4(C)CC4)c(C)o3)c2)s1	·	·	·	·	-6.0%	-9.4%
O=C(CC(=O)NC1CCCCC1)N/N=C/c1cccc2ccccc12	41.3%	-2.3%	1.7%	0.0	-2.3%	-4.6%
Cc1nc(Nc2cccc(Cl)c2)c2oc3ccccc3c2n1	41.9%	22.6%	-10.4%	-72.0*	20.6µM*	16.4µM*
